Screening results deposited in PubChem BioAssay by The Scripps Research Institute Molecular Screening Center.
A selection: hits, their analogues and other compounds. The true share with any hit is near 3.5%.
MITF inh = MITF inhibitors, primary screen, biochemical, AlphaScreen, human; actives 0.91% (n = 650,000); Microphthalmia-associated transcription factor (Homo sapiens), O75030; AlphaScreen MITF homodimerization, bead proximity signal; inhibition, % at 2.6 µM; AID 1259374, 2018; in the data active = inhibition above about 50%;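 also: 0% = vehicle wells with protein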
Target sequence (O75030 whole entry, looked up): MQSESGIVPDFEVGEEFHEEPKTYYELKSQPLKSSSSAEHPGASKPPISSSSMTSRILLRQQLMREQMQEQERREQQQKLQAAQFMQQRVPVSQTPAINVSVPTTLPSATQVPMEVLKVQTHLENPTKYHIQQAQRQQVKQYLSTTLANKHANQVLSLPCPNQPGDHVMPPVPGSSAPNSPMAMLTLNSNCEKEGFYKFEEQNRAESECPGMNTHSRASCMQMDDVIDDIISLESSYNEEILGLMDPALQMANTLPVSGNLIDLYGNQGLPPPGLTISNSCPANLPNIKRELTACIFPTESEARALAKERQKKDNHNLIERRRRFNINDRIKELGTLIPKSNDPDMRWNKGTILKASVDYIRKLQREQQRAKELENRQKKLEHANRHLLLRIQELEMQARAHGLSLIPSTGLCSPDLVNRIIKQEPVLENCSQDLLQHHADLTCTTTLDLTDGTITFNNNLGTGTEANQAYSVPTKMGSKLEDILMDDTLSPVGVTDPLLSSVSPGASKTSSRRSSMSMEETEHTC
TEAD-YAP block = TEAD-YAP interaction inhibition, primary screen, TEAD-YAP interaction inhibitor project, luminescence, HEK-TIYL cells. TEAD-Gal4/YAP UAS-luciferase luminescence. inhibition, % at 9.12 µM. actives 1.4% (n = 640,000). AID 1259422, 2018; in the data active = inhibition above about 32%;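 also: 0% = median of test compound wells and 100% = reference inhibitor wells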
FBW7 act = FBW7 E3 ligase activators, primary screen, biochemical, AlphaScreen, human. F-box/WD repeat-containing protein 7 (Homo sapiens), Q969H0. AlphaScreen FBW7–phospho-cyclin E peptide binding, activator screen. normalized activity (activation), % at 26.1 µM. actives 0.13% (n = 650,000). AID 1259310, 2017; in the data active = normalized activity above about 1.9%;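 also: purified mutant Fbw7 with reduced substrate affinity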
GPR151 activ = activators of human GPR151, primary screen, cell-based, PathHunter beta-arrestin, luminescence | PathHunter beta-arrestin GPR151 cells | activation, % at 11.2 µM | AID 1508602, 2020 | actives 1% (n = 650,000); in the data active = activation above about 4.9%;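 also: 0% = median of compound wells and 100% = cells with positive control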
MITF confirm = MITF inhibitors, retest of hits, confirmation, biochemical, AlphaScreen, triplicate; shares compounds with MITF inh; AlphaScreen MITF homodimerization, biotin/His-MITF beads; inhibition, % at 2.6 µM; actives 16% (n = 4,700);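 active = inhibition above a cutoff derived from the DMSO control wells, cut at about 28% in these data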;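 also: 0% = MITF dimer wells with DMSO only; inhibitors lower the bead chemiluminescence by keeping MITF from dimerizing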
AS interf DR = AlphaScreen optical interference compounds, dose response, counter-screen, biochemical, HTS; shares compounds with MITF inh; AlphaScreen optical interference counterscreen, cell-free; IC50, µM; actives 6% (n = 480); AID 1259373, 2018; call rule not given here
AS interf ctr = AlphaScreen optical interference compounds, counter-screen for MITF inhibitor project, biochemical, triplicate; shares compounds with MITF inh; inhibition, % at 2.6 µM; actives 7.6% (n = 4,700); AID 1259376, 2018; LysRS AlphaScreen counterscreen, signal interference;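 active = inhibition above a cutoff derived from the DMSO control wells, cut at about 30% in these data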
* marks the source's active call; other numbers are inactive results; / = no result shown.

SMILES | MITF inh | TEAD-YAP block | FBW7 act | GPR151 activ | MITF confirm | AS interf ctr | others
COCCn1nnnc1C(c1cc2cccc(C)c2[nH]c1=O)N1CCCCCC1 (stereo not given) | 6 | 7 | 0 | 0 | / | /
COC1(OC)N=C(N)C2(C#N)C(c3ccc(NC(C)=O)cc3)C12C#N (stereo not given) | 51* | -1 | 0 | 0 | -2 | 7
Clc1ccccc1CN1CCN(Cc2ccco2)CC1 | 69* | -20 | 0 | 1 | 16 | 16
COc1ccccc1N1CCN(C(=O)CSc2nc3ccccc3c(=O)n2NC(=O)Cc2ccccc2)CC1 | 23 | 14 | 0 | 2 | / | /
FC(F)(F)c1nnc2ccc(-n3nnc4ccccc43)nn12 | 1 | 13 | 0 | 0 | / | /
Cc1ccc2nc(NC(=S)NC(=O)c3ccco3)sc2c1 | 4 | -71 | 0 | 0 | / | /
CC1CCN(CCCNC(=O)C2CC(=O)N(CCc3ccccc3)C2)CC1 (stereo not given) | 107* | 2 | 0 | -2 | -9 | -3
CCC1CCCCN1c1ncnc(N)c1[N+](=O)[O-] (stereo not given) | 14 | 30 | 0 | 2 | / | /
CCN(CC)C(=S)NC(=O)/C=C/c1ccco1 | 52* | -13 | 0 | 1 | 73* | 1 | AS interf DR=>6.5
Cc1cc(C)n2nc(SC(C)C(=O)O)nc2n1 (stereo not given) | 4 | -1 | 0 | 2 | / | /
CC(=O)OC1C2CC(C1I)C(C(F)(F)F)(C(F)(F)F)N2 (stereo not given) | 10 | 1 | 0 | 0 | / | /
O=C(NC1CC1)c1ccc2c(c1)NC(=O)C(CS(=O)(=O)Cc1ccccc1Cl)N2 (stereo not given) | 4 | -1 | 0 | 0 | / | /
Cc1cc(Br)ccc1OCCCCN1CCNCC1 | 66* | 0 | 0 | 0 | 6 | 4
COc1ccc(C)cc1NC(=O)C(NCC(O)c1ccccc1)c1ccccc1 (stereo not given) | 84* | -5 | 0 | 4 | 30* | 29 | AS interf DR=>7
N#C/C(=C\c1ccc(OC(=O)c2ccccn2)cc1)C(N)=O | 53* | 10 | 0 | -1 | 31* | 56*
CC1CCCC(N2CCN(Cc3ccc(F)cc3)CC2)C1 (stereo not given) | 74* | -39 | 0 | 0 | 4 | 4
COc1ccc(/C=C/C(=O)Nc2ccc(S(=O)(=O)N3CCCC3)cc2)cc1 | -4 | 14 | 0 | 1 | / | /
CC1(C)CC(=O)C=C(Nc2sc3c(c2C(N)=O)CCCC3)C1 | 81* | 10 | 0 | 1 | 2 | 33*
CC(=O)c1cccc(NC(=O)C(=O)NCC2CCCO2)c1 (stereo not given) | 6 | -16 | 0 | -1 | / | /
O=C(c1ccc(F)cc1)N1CCN(Cc2ccc3ccccc3c2)CC1 | 58* | 15 | 1 | 3 | -8 | -6
CCOc1ccc(CN2CCN(Cc3cccc(C)n3)CC2CCO)cc1 (stereo not given) | 11 | -3 | 0 | -1 | / | /
Cc1ccc(/C=C2/SC(=S)N(C(CC(C)C)C(=O)O)C2=O)o1 (stereo not given) | 23 | -3 | -1 | 0 | / | /
C=CCc1cc(C)ccc1OCCN1CCN(C)CC1 | 57* | -11 | 0 | -1 | 6 | 2
Cc1cc(OCCCN2CCN(C)CC2)ccc1C(C)C | 56* | 2 | 0 | 2 | -3 | 4
CSc1ccc(C(Nc2ccccn2)c2ccc3ccc(C)nc3c2O)cc1 (stereo not given) | 1 | 21 | 0 | 0 | / | /
SMILES | MITF inh | TEAD-YAP block | FBW7 act | GPR151 activ | MITF confirm | AS interf ctr | others
CC(C)c1cccc(OCCCN2CCOCC2)c1 | 56* | -1 | 0 | 3 | 14 | 15
CCOC(=O)c1ccc(Oc2nc(NCc3ccccc3)nc(N(C)C)n2)cc1 | -2 | -3 | 0 | -2 | / | /
O=C(c1csc(Nc2cccc3ccccc23)n1)N1CCCC1 | 77* | 8 | 1 | -1 | -5 | 13
COc1cc(NC(=O)c2ccc3nc(Nc4ccc(-n5ccnc5)cc4)sc3c2)cc(OC)c1OC | 57* | 3 | 0 | 0 | 3 | 8
CCc1nc(-c2ccccc2)c2ccccn12 | 55* | 2 | 0 | 2 | 9 | 14
O=[N+]([O-])c1ccccc1CN1CCN(Cc2ccco2)CC1 | 54* | -7 | 0 | 0 | 7 | 15
CC(C)CC(=O)N1CCN(Cc2ccccc2[N+](=O)[O-])CC1 | 56* | -10 | 0 | 0 | 11 | 24
CC1=NN(c2nnc(C)c(=O)[nH]2)C(=O)C1 | 103* | 7 | 0 | -1 | 83* | 100*
Cc1c(NC(=S)NC(=O)/C=C/c2ccco2)cccc1C(=O)O | 67* | 0 | 0 | 1 | 60* | 23 | AS interf DR=>6.5
CCOC(=O)c1ccc(NC(=O)/C=C\c2cn(-c3ccccc3)nc2-c2ccc(F)cc2)cc1 | 12 | -5 | 0 | 3 | / | /
Cc1ccc(C(C)C)c(OCCCCN2CCNCC2)c1 | 75* | 3 | 0 | 1 | -6 | -4
CCCC(=O)Nc1ccc(C(=O)Nc2ccc(S(=O)(=O)Nc3nccs3)cc2)cc1 | 13 | 1 | 0 | -1 | / | /
CCNc1nc(Nc2ccc3c(c2)OCO3)c2ncn(C(C)C)c2n1 | 10 | -45 | 0 | -1 | / | /
COCCCNCCCOc1ccc(OCc2ccccc2)cc1 | 54* | -11 | 0 | 0 | 6 | 16
O=C(Nc1ccc(O)cc1)c1cc(S(=O)(=O)N2CCCC2)ccc1Cl | 70* | 7 | 0 | 1 | 5 | 5
COc1ccc(C2CC(c3ccc(Cl)cc3)Nc3ncnn32)c(OC)c1OC (stereo not given) | 7 | 5 | 0 | 2 | / | /
COc1ccc2nc(-c3ccc(NC(=O)c4cccs4)cc3)cn2n1 | 24 | -12 | 2 | -2 | / | /
CCN(CC)C(=O)CN1CCC(O)(c2ccccn2)CC1 | 9 | 15 | 0 | -2 | / | /
CCOC(=O)Cn1nnnc1CN(Cc1cc2cc(C)ccc2[nH]c1=O)C1CCCCC1 | -17 | -3 | 0 | 0 | / | /
Cc1ccc(N2C(=O)C3ON(c4ccccc4)C(c4ccc([N+](=O)[O-])cc4)C3C2=O)cc1 (stereo not given) | 61* | -1 | 0 | 1 | 5 | -4
COc1cc(CN2CCN(Cc3ccc(Br)cc3)CC2)cc(OC)c1OC | 81* | 14 | 0 | -1 | 6 | 19
O=C1C(Cc2ccccc2)N=C2c3ccccc3N=C(SCc3cccc(F)c3)N12 (stereo not given) | -6 | -28 | 0 | 0 | / | /
COc1ccc(C(=O)N2CCN(Cc3cccc(F)c3)CC2)cc1 | 46 | -11 | 0 | -1 | / | /
